Reference: PubChem BioAssay (NCI)
About 83,000 compounds went through this panel and 20% of them were active in at least one assay; those are over-represented in the sample as a whole.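 48-hour exposure, single concentration, 96-well plates; percent growth endpoint where 0 means no net growth. Active: below 10.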 The source made the active and inactive calls.

Assays:
Experiment in all cases: NCI-60 one-dose screen, 48 h (100 = growth as untreated, 0 = no growth, -100 = all killed)
NCI-H23 lung = conditions: 10 µM unless noted
NCI-H322M lung = conditions: 10 µM unless noted
HOP-62 NSCLC = conditions: 10 µM unless noted
NCI-H460 lung = conditions: 10 µM unless noted
HOP-92 NSCLC = conditions: 10 µM unless noted
NCI-H522 lung = conditions: 10 µM
A549/ATCC NSCLC = conditions: 10 µM unless noted
786-0 renal = conditions: 10 µM unless noted

Measured: growth

CCCCCCCC/C=C\CCCCCCCCOc1cccc(CC(=O)NCC[N+]2(C)CCOCC2)c1
inactive: NCI-H23 lung 90.4% | NCI-H322M lung 101% | HOP-62 NSCLC 66.3% | NCI-H460 lung 67% | HOP-92 NSCLC 86.4% | NCI-H522 lung 77% | A549/ATCC NSCLC 90.6% | 786-0 renal 94.9%

O=S(=O)(Nc1ccc(Cl)c(Cl)c1)c1ccc(-c2cnc(C3CC3)o2)cc1
inactive: NCI-H23 lung 39.6% | NCI-H322M lung 40.7% | HOP-62 NSCLC 24% | HOP-92 NSCLC 48% | A549/ATCC NSCLC 25.5% | 786-0 renal 46.3%
active: NCI-H460 lung 4.29% | NCI-H522 lung 6.78%

COc1cccc2c(=O)c3c(sc12)c(NCCN(C)C)nc1ccccc13
active: NCI-H460 lung -53.1% | HOP-92 NSCLC -3.75% | A549/ATCC NSCLC 7.73%
inactive: NCI-H23 lung 32.4% | NCI-H322M lung 26.2% | HOP-62 NSCLC 27.2% | NCI-H522 lung 29.1% | 786-0 renal 28.7%

CCCCCCCC/C=C\CCCCCCCCOc1cccc(CC(=O)NCC[N+](C)(C)C)c1
inactive: NCI-H23 lung 83.1% | NCI-H322M lung 102% | HOP-62 NSCLC 62.9% | NCI-H460 lung 57.9% | HOP-92 NSCLC 74.2% | NCI-H522 lung 80.8% | A549/ATCC NSCLC 90.9% | 786-0 renal 80.8%

O=C(N/N=C(\CS(=O)(=O)c1ccccc1)c1cc2ccccc2oc1=O)c1ccccc1
inactive: NCI-H23 lung 97.9% | NCI-H322M lung 107% | HOP-62 NSCLC 117% | NCI-H460 lung 101% | HOP-92 NSCLC 117% | NCI-H522 lung 100% | A549/ATCC NSCLC 93.1% | 786-0 renal 106%

O=C1/C(=C/c2ccccc2F)CNC/C1=C\c1ccccc1F
inactive: NCI-H322M lung 14.8% | HOP-92 NSCLC 16.6%
active: NCI-H23 lung -48.3% | HOP-62 NSCLC -63.6% | NCI-H460 lung -29.7% | NCI-H522 lung -61.1% | A549/ATCC NSCLC -11.1% | 786-0 renal -92.8%

Cc1cccc2c(=O)c3c(sc12)c(NCCNCCO)nc1ccccc13
active: NCI-H460 lung 9.95%
inactive: NCI-H23 lung 55.3% | NCI-H322M lung 37.7% | HOP-62 NSCLC 22.6% | HOP-92 NSCLC 33.1% | NCI-H522 lung 29.1% | A549/ATCC NSCLC 37.7% | 786-0 renal 52.9%

COc1cc(/C=N/NC(=O)c2cnn3c2NC(c2ccccc2)C3)ccc1OC1CCCC1 (configuration not stated)
inactive: NCI-H23 lung 50% | NCI-H322M lung 32.9% | HOP-62 NSCLC 35.1% | HOP-92 NSCLC 45.7% | NCI-H522 lung 11.7% | A549/ATCC NSCLC 40.6%
active: NCI-H460 lung 2.88% | 786-0 renal 9.01%

COc1ccc(/C=N/NC(=O)c2cnn3c2NC(c2ccccc2)C3)cc1OC1CCCC1 (configuration not stated)
inactive: NCI-H23 lung 98.8% | NCI-H322M lung 101% | HOP-62 NSCLC 87.9% | NCI-H460 lung 100% | HOP-92 NSCLC 94% | NCI-H522 lung 79.5% | A549/ATCC NSCLC 84.1% | 786-0 renal 98.4%

COc1cc(OCc2cccc(-c3ccc(C(O)c4nccs4)cc3)c2C)cc(OC)c1C=O (configuration not stated)
inactive: NCI-H23 lung 42.1% | NCI-H322M lung 92.1% | HOP-62 NSCLC 47.9% | NCI-H460 lung 38.8% | HOP-92 NSCLC 62.5% | NCI-H522 lung 47.3% | A549/ATCC NSCLC 40.2% | 786-0 renal 48.2%

O=C(c1cnn2c1NC(c1ccc(F)cc1)C2)N1CCCCC1 (configuration not stated)
inactive: NCI-H23 lung 105% | NCI-H322M lung 112% | HOP-62 NSCLC 92.1% | NCI-H460 lung 105% | HOP-92 NSCLC 97% | NCI-H522 lung 93.3% | A549/ATCC NSCLC 98.2% | 786-0 renal 106%

COc1ccc(OC)c(/C=C2\Oc3cc(O)ccc3C2=O)c1
inactive: NCI-H23 lung 96.1% | NCI-H322M lung 92.6% | HOP-62 NSCLC 101% | NCI-H460 lung 91.6% | HOP-92 NSCLC 98.2% | NCI-H522 lung 77.6% | 786-0 renal 89.5%

CCCCOC(=O)C1OC(Oc2ccc3c(C)cc(=O)oc3c2)[C@@H](OC(C)=O)C(OC(C)=O)C1OC(C)=O (some centres not stated)
inactive: NCI-H23 lung 99.9% | NCI-H322M lung 104% | HOP-62 NSCLC 98.7% | NCI-H460 lung 105% | HOP-92 NSCLC 98.3% | NCI-H522 lung 88.8% | A549/ATCC NSCLC 96.3% | 786-0 renal 98.5%

C[C@]1(CO)C[C@@H](O)C[C@]2(C)[C@@H]1CC[C@@]13C[C@@H]4[C@@H](C[C@H]12)[C@]4(C)C3
inactive: NCI-H23 lung 108% | NCI-H322M lung 103% | HOP-62 NSCLC 101% | NCI-H460 lung 104% | HOP-92 NSCLC 103% | NCI-H522 lung 101% | 786-0 renal 104%

NC(=O)c1cccc(-n2ccc3cc(NC(=O)Nc4ccc(Cl)c(Cl)c4)ccc32)n1
inactive: NCI-H23 lung 92.9% | NCI-H322M lung 96.7% | HOP-62 NSCLC 81.1% | NCI-H460 lung 75.4% | HOP-92 NSCLC 78% | NCI-H522 lung 68.2% | A549/ATCC NSCLC 74.4% | 786-0 renal 66.4%

COC(=O)c1c2c(c(C)[n+]([O-])c1C)C(=O)C=C(NCc1ccc(F)cc1)C2=O
active: NCI-H23 lung -46.2% | NCI-H322M lung -6.43% | HOP-62 NSCLC -6.11% | NCI-H460 lung -0.65% | HOP-92 NSCLC -41.1% | NCI-H522 lung -15.1% | A549/ATCC NSCLC -22.7% | 786-0 renal 5.86%

COc1cc(/C=C/C(=O)CC(=O)/C=C/c2cc(Br)c(OC)c(OC)c2)cc(Br)c1OC
inactive: NCI-H23 lung 100% | NCI-H322M lung 97.6% | HOP-62 NSCLC 93.1% | NCI-H460 lung 109% | HOP-92 NSCLC 93.7% | NCI-H522 lung 92.8% | A549/ATCC NSCLC 96.1% | 786-0 renal 94.3%

O=C1N/C(=C\c2ccccc2)c2ncccc21
inactive: NCI-H23 lung 95% | NCI-H322M lung 95.8% | HOP-62 NSCLC 100% | NCI-H460 lung 113% | HOP-92 NSCLC 94.9% | NCI-H522 lung 86.9% | 786-0 renal 98.7%

Cc1ccccc1-c1cc(-c2ccc(Br)s2)[nH]c(=O)c1C#N
inactive: NCI-H23 lung 96.8% | NCI-H322M lung 97.9% | HOP-62 NSCLC 104% | NCI-H460 lung 106% | HOP-92 NSCLC 77.9% | NCI-H522 lung 93.4% | A549/ATCC NSCLC 107% | 786-0 renal 97.6%

O=C1c2ccccc2-c2cn(Cc3ccccc3)c3cccc(c23)C1c1cccnc1 (configuration not stated)
inactive: NCI-H23 lung 45.5% | NCI-H322M lung 54% | HOP-62 NSCLC 36% | NCI-H460 lung 23.2% | HOP-92 NSCLC 76.8% | A549/ATCC NSCLC 42.2% | 786-0 renal 52.2%
active: NCI-H522 lung -12.4%

COc1ccc(/C=N/OCC(O)CN2CCC(O)CC2)cc1OC1CCCC1 (configuration not stated)
inactive: NCI-H23 lung 106% | NCI-H322M lung 108% | HOP-62 NSCLC 103% | NCI-H460 lung 106% | HOP-92 NSCLC 98.2% | NCI-H522 lung 99.2% | A549/ATCC NSCLC 101% | 786-0 renal 102%

CCC(C)Oc1cc(/C=N/NC(=O)c2cnn3c2NC(c2ccccc2)C3)ccc1OC (configuration not stated)
inactive: NCI-H23 lung 58% | NCI-H322M lung 45% | HOP-62 NSCLC 37.2% | NCI-H460 lung 11.5% | HOP-92 NSCLC 71.8% | NCI-H522 lung 10.7% | 786-0 renal 47.6%

COC(=O)c1c2c(c(C)[n+]([O-])c1C)C(=O)C=C(NCc1ccc(Cl)cc1)C2=O
active: NCI-H23 lung -35.7% | NCI-H322M lung -7.11% | HOP-62 NSCLC 2.25% | NCI-H460 lung 0.382% | HOP-92 NSCLC -27.9% | NCI-H522 lung -15.1% | A549/ATCC NSCLC -16.5% | 786-0 renal 7.94%

O=C(NCc1ccc(F)cc1)C1CN(c2ccc(Cl)cc2)N(c2ccc(Cl)cc2)C1=O (configuration not stated)
inactive: NCI-H23 lung 78.8% | NCI-H322M lung 93.1% | HOP-62 NSCLC 60.5% | NCI-H460 lung 48% | HOP-92 NSCLC 91.1% | NCI-H522 lung 52.5% | A549/ATCC NSCLC 48.8% | 786-0 renal 79.1%

C=C1CC[C@@H]2[C@@](C)(CCC[C@]2(C)C(=O)O)[C@@H]1CC[C@H](CO)CCO
inactive: NCI-H23 lung 102% | NCI-H322M lung 101% | HOP-62 NSCLC 100% | NCI-H460 lung 113% | HOP-92 NSCLC 90% | NCI-H522 lung 85.6% | A549/ATCC NSCLC 102% | 786-0 renal 99.3%

N#Cc1c(-c2cccc(F)c2)cc(-c2ccc(Br)s2)[nH]c1=O
inactive: NCI-H23 lung 84.9% | NCI-H322M lung 87.9% | HOP-62 NSCLC 72.2% | NCI-H460 lung 38.6% | HOP-92 NSCLC 42.6% | NCI-H522 lung 35.7% | A549/ATCC NSCLC 59.4% | 786-0 renal 96.3%

O=C1Nc2ccc(Cl)cc2/C1=N/N=C(c1ccccc1)c1ccccc1
inactive: NCI-H23 lung 93.9% | NCI-H322M lung 98.1% | HOP-62 NSCLC 83.3% | NCI-H460 lung 100% | HOP-92 NSCLC 94.2% | NCI-H522 lung 83.4% | A549/ATCC NSCLC 91.9% | 786-0 renal 102%

Nc1cc2[nH]c(=O)c3ccccc3c2cc1Br
inactive: NCI-H23 lung 70.5% | NCI-H322M lung 86% | HOP-62 NSCLC 68.9% | NCI-H460 lung 67.3% | HOP-92 NSCLC 58.4% | NCI-H522 lung 90% | A549/ATCC NSCLC 84.5% | 786-0 renal 104%

CC(=O)OC[C@]1(C)C=C2C(=O)[C@](C)(O)C3(CC3)C(C)=C2[C@H]1OC(C)=O
inactive: NCI-H23 lung 75% | NCI-H322M lung 98.5% | HOP-62 NSCLC 53.7% | NCI-H460 lung 95.1% | HOP-92 NSCLC 122% | NCI-H522 lung 71.1% | A549/ATCC NSCLC 100% | 786-0 renal 87.8%

COc1cccc(OC)c1OC(=O)c1ccccc1
inactive: NCI-H23 lung 100% | NCI-H322M lung 109% | HOP-62 NSCLC 110% | NCI-H460 lung 102% | HOP-92 NSCLC 82.5% | NCI-H522 lung 95.5% | A549/ATCC NSCLC 96.5% | 786-0 renal 106%

O=C(N/N=C/c1ccc2c(c1)OCO2)c1cnn2c1NC(c1ccccc1)C2 (configuration not stated)
inactive: NCI-H23 lung 57.1% | NCI-H322M lung 59.6% | HOP-62 NSCLC 60.5% | NCI-H460 lung 30.1% | HOP-92 NSCLC 73.7% | NCI-H522 lung 45.7% | A549/ATCC NSCLC 45% | 786-0 renal 78.9%

COC(=O)c1c2c(c(C)[n+]([O-])c1C)C(=O)C(NCc1ccc(O)cc1)=CC2=O
inactive: HOP-92 NSCLC 34%
active: NCI-H23 lung -57.4% | NCI-H322M lung 0.623% | HOP-62 NSCLC -7.28% | NCI-H460 lung -3.38% | NCI-H522 lung -33.2% | A549/ATCC NSCLC 4.46% | 786-0 renal 7.96%
